{
  "source": "PubChem BioAssay (NCATS)",
  "note": "Values without a mark were called inactive. Entries that show only a call come without a potency. Active and inactive are the calls of the source. The call rests on the fitted dose curve; in most records, active means well fitted inhibition curve with a large enough effect; inconclusive means small, poorly fitted or top-dose-only effect; inactive means flat fitted curve, though single readings scatter.",
  "data": [
    {"target": "Luciferin 4-monooxygenase (Photinus pyralis) (UniProt P08659)", "test": "Primary firefly luciferase (FLuc) qHTS assay for identification of artifact compounds. (AID 1845220); further: nearly all actives have a fitted effect of over 60% in size", "conditions": "purified firefly luciferase, luminescence, 5 min; series mostly up to 54.1 µM", "outline": "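Cell-free, 1536-well qHTS. Buffer pH 7.6 with 0.01% Tween-20 and 0.05% BSA; 10 uM D-luciferin, 10 uM ATP; 10 nM P. pyralis luciferase; luminescence after 5 min.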", "values": [
      {"smiles": "O=C1OCC(c2ccccc2)=C1Cc1ccccc1", "Potency": "inactive"},
      {"smiles": "CC(NC(=O)C(O)C(C)C)C(=O)NC1C(=O)N(C)CCc2ccccc21", "note": "(stereo not drawn)", "Potency": "inactive"},
      {"smiles": "CC1(C)C=CN2C(=O)C3=CCCN3C(=O)[C@@H]2C[C@@]12Nc1ccccc1C2=O", "Potency": "inactive"},
      {"smiles": "OC[C@H]1O[C@@H](Oc2ccccc2)[C@H](O)[C@@H](O)[C@@H]1O", "Potency": "inactive"},
      {"smiles": "CC(Oc1ccc2[nH]nc(/C=C/c3cnn(CCO)c3)c2c1)c1c(Cl)cncc1Cl", "note": "(stereo not drawn)", "Potency": "inactive"},
      {"smiles": "CS(=O)(=O)N1CCC(NC(=O)c2[nH]ncc2NC(=O)c2c(Cl)cccc2Cl)CC1", "Potency": "inactive"},
      {"smiles": "CCc1cnn2c(NCc3ccc[n+]([O-])c3)cc(N3CCCCC3CCO)nc12", "note": "(stereo not drawn)", "Potency": "inactive"},
      {"smiles": "CC1(C)CC[C@]2(C(=O)O[C@@H]3O[C@H](CO)[C@@H](O)[C@H](O)[C@H]3O)CC[C@]3(C)C(=CCC4[C@@]5(C)CC[C@H](O[C@@H]6O[C@H](C(=O)O)[C@@H](O)[C@H](O)[C@H]6O)[C@@](C)(CO)C5CC[C@]43C)C2C1", "note": "(stereo partly drawn)", "activity change, negative = inhibition": "-3.91% [at 11.6 µM]"},
      {"smiles": "CC(O)CO[C@@H]1O[C@H](CO)[C@@H](O)[C@H](O)[C@H]1O", "note": "(stereo partly drawn)", "Potency": "inactive"},
      {"smiles": "C/C1=C\\CC[C@H](C)CCO[C@@H]2O[C@H](CO[C@@H]3OC[C@](O)(COC1=O)[C@H]3O)[C@@H](O)[C@H](O)[C@H]2O", "Potency": "inactive"},
      {"smiles": "O=C(CCc1nnc2n(Cc3ccc(Cl)cc3)c(=O)c3ccccc3n12)NCCC1=CCCCC1", "Potency": "inactive"},
      {"smiles": "CNC(=O)c1cccc(-c2ccc3c(N4CCOC[C@@H]4C)nc(N4CCOC[C@@H]4C)nc3n2)c1", "Potency": "inactive"},
      {"smiles": "CCC1=CC2CN(C1)Cc1c([nH]c3ccccc13)[C@@](C(=O)OC)(c1cc3c(cc1OC)N(C)[C@H]1[C@@](O)(C(=O)OC)[C@H](OC(C)=O)[C@]4(CC)C=CCN5CC[C@]31[C@@H]54)C2", "note": "(stereo partly drawn)", "Potency": "inactive"}
    ]}
  ]
}
